# Reference: publication PMC4552634, “A New Set of Chemical Starting Points with Plasmodium falciparum Transmission-Blocking Potential for Antimalarial Drug Discovery” (PLoS ONE, 2015)
# Hit rate of the full screen: of about 13,000 compounds, about 3,200 (25%) showed an effect of 50% or more. Some of the results follow.
# System: P. falciparum stage V gametocytes
# Parameters: BacTiter-Glo ATP luminescence viability of purified stage V gametocytes in 384-well plates, per cent inhibition versus DMSO
# Details: 48 h, 5 µM; inhibitor
row,SMILES,% Inhibition
1,N#Cc1ccc2c(c1)CCN(CCCn1c(-c3ccc4ccccc4c3)nc3ccncc31)CC2 [TCMDC-135551],19.09%
2,COc1ccccc1CNCC(O)c1cc(C(F)(F)F)ccc1C(F)(F)F (centres unmarked) [TCMDC-140376],33.11%
3,CCOc1ccc(-c2nc(NC(=O)COc3ccc(OC)cc3)sc2C)cc1 [TCMDC-124329],36.75%
4,O=C(c1ccccc1)C1CC1CN1CC=C(c2c[nH]c3ccccc23)CC1 (centres unmarked) [TCMDC-136771],-5.765%
5,COc1ccccc1-c1sccc1C(=O)NC1(c2cc(Cl)cc(Cl)c2)CCCC1 [TCMDC-136461],-44%
6,CN1CCC(NCc2ccc(-c3ccc(S(=O)(=O)NC4CCC4)s3)cc2)CC1 [TCMDC-132232],57.53%
7,CC(C)C[C@@H](/C=N/N1CCOC1=O)NC(=O)[C@H](CC(C)C)NC(=O)c1ccc(F)cc1 [TCMDC-136186],-17.2%
8,C[C@H]1CN(Cc2cccc(-c3cc(CNC(=O)c4cccc(C(=O)c5ccc(Cl)c(Cl)c5)c4)ccc3F)c2)CCN1 [TCMDC-136245],103.5%
9,COc1ccc2nccc([C@@H](O)CN3CCC(NCc4cc5oc(=O)[nH]c5cc4Cl)CC3)c2c1 [TCMDC-141121],-3.584%
10,Cc1nn(-c2ccccc2)c2c1C(c1ccc(C(C)C)cc1)N1C(=N2)N(Cc2ccccc2)c2ccccc21 (centres unmarked) [TCMDC-123903],-90.94%
11,CN(Cc1cccc(O)c1)C1CCN(c2cc(NC(=O)c3ccc(F)cc3)ccn2)C1 (stereo not drawn) [TCMDC-134955],-27.34%
12,c1cc(CNCC2CCN(CC3CCCCC3)CC2)cc(-n2ccnc2)c1 [TCMDC-141675],21.38%
13,COc1ccc(-c2cccc(NC(=O)c3ccc(C#N)cc3)c2)cc1CN1CCCN(C)CC1 [TCMDC-132609],-22.05%
14,CCCC(=O)NC(c1cccs1)c1cc(Cl)c2cccnc2c1O (centres unmarked) [TCMDC-123634],68.96%
15,OC(CNCc1ccccc1OCc1ccccc1)c1cccc(C(F)(F)F)c1 (stereo not drawn) [TCMDC-140299],10.62%
16,Oc1cc(Nc2ccnc3ccc(I)cc23)c(F)cc1Cl [TCMDC-138500],-12.42%
17,CCN(CC)CCCC(C)Nc1ccnc2cc(C#N)ccc12 (stereo not drawn) [TCMDC-138027],-9.256%
18,CC(Cc1ccc(CNC(=O)NCc2ccc(CC(C)NCCc3cccc(Cl)c3)cc2)cc1)NCCc1cccc(Cl)c1 (stereo not drawn) [TCMDC-139648],111.4%
19,O=C(NCCNc1ccnc(Nc2ccc(F)cc2)n1)Nc1ccccc1F [TCMDC-133640],-0.7257%
20,CCOC(=O)[C@H](Cc1cc([N+](=O)[O-])c(Oc2ccc(OC)c(Cc3ccc(OC)c(C(C)C)c3)c2)c([N+](=O)[O-])c1)NC(=O)C(F)(F)F [TCMDC-139398],36.25%
21,S=C(NCCN1CCOCC1)Nc1ccccc1 [TCMDC-123845],-18.32%
22,Oc1ccccc1CCNCC1CCc2ccccc2C1 (centres unmarked) [TCMDC-138024],-11.67%
23,Cc1onc(-c2ccccc2Cl)c1C(=O)Nc1cc(Cl)c(Cl)cc1Cl [TCMDC-123514],9.365%
